Compounds with a hit are over-represented: about 6.1% of the library has one in this group of screens.
D3 ag: D3 dopamine receptor (human) agonism; 0.58% of 410,000 active; max activation, %; D3R DiscoveRx beta-arrestin cells, luminescence, 90 min; P35462; AID 652048; in the data active means max activation above about 30%
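Agonist-mode cell screen: cells plated at 1500/well and incubated overnight at 37 °C, then exposed to library compounds for 90 min at 37 °C. Detection reagent was added for 30–60 min at room temperature, and luminescence was read.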
D1 PAM: enhances dopamine response at the human D1 receptor | P21728 | HEK293 TREx D1 cells, calcium flux, dopamine EC20 potentiation | potentiation, % at 10 µM | 0.036% of 360,000 active | AID 504651; in the data active means potentiation above about 30%
Target sequence (P21728 whole entry, looked up): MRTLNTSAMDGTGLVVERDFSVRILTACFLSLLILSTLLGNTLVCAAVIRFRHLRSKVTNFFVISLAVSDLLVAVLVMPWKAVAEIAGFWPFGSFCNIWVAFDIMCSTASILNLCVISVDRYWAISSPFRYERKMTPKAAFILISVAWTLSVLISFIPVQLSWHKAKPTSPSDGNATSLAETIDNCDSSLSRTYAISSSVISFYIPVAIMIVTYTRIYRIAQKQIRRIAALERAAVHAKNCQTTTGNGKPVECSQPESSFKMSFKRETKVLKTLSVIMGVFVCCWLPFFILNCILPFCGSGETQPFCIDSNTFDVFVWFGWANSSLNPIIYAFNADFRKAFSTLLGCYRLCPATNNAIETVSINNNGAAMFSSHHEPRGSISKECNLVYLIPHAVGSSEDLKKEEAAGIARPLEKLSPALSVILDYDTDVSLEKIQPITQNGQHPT
D1 agonist: human D1 receptor agonism | P21728 | HEK293 T-REx D1 cells, calcium flux, agonist mode | activation, % at 2 µM | 1% of 360,000 active | AID 504660; in the data active means activation above about 30%
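Inducible HEK293 T-REx D1 cells, force-coupled to calcium signalling, were plated at 4000 cells/well with tetracycline and held overnight at 30 C. After no-wash calcium dye loading, compound-evoked calcium rise over 180 s flagged agonists.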
D1 antag: blocks dopamine activation of the human D1 receptor; P21728; HEK293 TREx D1 cells, calcium flux, dopamine EC80; active compounds read low; activity change, negative = inhibition, % at 10 µM; 3.2% of 360,000 active; AID 504652; in the data active means activity change below about -30%
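Tetracycline-induced HEK293 T-REx cells with force-coupled D1 receptor were loaded with a no-wash calcium dye. Compound was added after a 10 s baseline and read kinetically for 180 s; EC80 dopamine was then added and calcium flux followed another 180 s.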
D3 antag: blocks the human D3 dopamine receptor; max response, negative = inhibition, %; P35462; AID 652054; 2.5% of 360,000 active; D3R cells, DiscoveRx beta-arrestin luminescence, antagonist mode; active compounds read low; in the data active means max response below about -50%; inconclusive means no clear call, values can overlap the other calls
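Cells expressing the human receptor were seeded at 1500 cells/well, incubated overnight at 37 degrees C in 5% CO2, then exposed to library compounds with dopamine controls for 90 minutes at 37 degrees C before luminescent detection.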
Hits are given with their value; n = inactive; u = inconclusive; x = not tested or not shown.

SMILES | D3 ag | D1 PAM | D1 agonist | D1 antag | D3 antag
CC(C)NC(=O)CSc1nnc(-c2ccco2)n1N | n | n | n | -67 | n
Cc1ccc(C(C)(O)CS(=O)(=O)Cc2ccccc2)cc1 (centres undefined) | n | n | n | n | n
O=C(NC(=S)NNC(=O)[C@H]1C[C@@H]1c1ccccc1)c1ccc(F)cc1 | n | n | 91.0 | n | n
CN1CCN(CCCNC(=O)c2ccc(/C=C3\Oc4ccccc4N(Cc4ccccc4F)C3=O)cc2)CC1 | n | n | 103.1 | -46.8 | n
CC(/C=N/NC(=O)c1ccccc1F)=C\c1ccccc1 | n | n | n | -35 | n
Cn1c(SCC(=O)NCc2ccc(F)cc2)ncc(C(=O)Nc2ccccc2)c1=O | n | n | n | n | n
Cc1ccc(NC(=O)COC(=O)c2ccc(NC(=O)CC#N)cc2)cc1S(=O)(=O)N1CCOCC1 | n | x | x | x | -53
O=C(Nc1ccccc1)Nc1nc(Nc2cc(F)cc(F)c2)nc(NC2CCCC2)n1 | x | n | n | n | x
O=[N+]([O-])c1cccc(CN2CCCCCC2)c1 | n | n | n | n | -55
Cc1ccc(CNc2ccc(Cl)cc2[N+](=O)[O-])cc1 | n | n | n | n | n
O=C(CN(c1ccccc1)S(=O)(=O)c1ccccc1)NCCSc1nc2ccccc2s1 | n | n | n | -63 | n
CCc1ccc(OCC(=O)NCc2nc(-c3cccc(C)c3)no2)c(Br)c1 | n | n | 38.1 | n | x
O=C(NC1=NCCS1)c1cccc(S(=O)(=O)N2CCCCC2)c1 | x | n | n | -34 | x
N#CC1=C(N)OC2=C(C(=O)CCC2)C1c1ccc(OC(=O)N2CCOCC2)cc1 (centres undefined) | n | n | n | n | -80
NNC(=O)C(C(=O)OCc1ccccc1)c1ccccc1 (centres undefined) | x | n | n | n | x
COc1ccc(NC(=O)Cn2c(=O)n(CCC(=O)NCCc3ccc(OC)c(OC)c3)c(=O)c3ccccc32)cc1Cl | n | n | n | n | x
COc1ccccc1CNC(=O)CCC(=O)N1CCOc2ccc(Cl)cc21 | n | n | n | n | n
CSc1ccccc1C(=O)C1CCCN(C(=O)c2cncs2)C1 (centres undefined) | n | n | n | n | n
CC(C)(C)CN1C(N)=NC[C@@H]1Cc1ccc(O)cc1 | n | n | n | -45 | n
COCCNc1oc(-c2ccccc2Cl)nc1S(=O)(=O)c1ccc(C)cc1 | n | x | x | x | n
O=C1CCN(Cc2ccc(O)cc2)CCN1[C@H](CO)c1ccccc1 | n | n | n | n | n
CCOC(=O)C1CCN(Cc2ccc(F)cc2)CC1 | n | n | n | n | u
CO[C@H]1C=CO[C@@]2(C)Oc3c(C)c(O)c4c(O)c(c(/C=N/N5CCN(C6CCCC6)CC5)c(O)c4c3C2=O)NC(=O)/C(C)=C\C=C[C@H](C)[C@H](O)[C@@H](C)[C@@H](O)[C@@H](C)[C@H](OC(C)=O)[C@@H]1C | n | x | x | x | x
Cc1ccccc1C(=O)Nc1ccc(C(=O)NNC(=O)CCCOc2ccc(Cl)cc2Cl)cc1 | n | n | n | -39 | n
COc1ccc(NC(=O)CSc2nc3nc(C)c(Cc4ccccc4Cl)c(C)n3n2)cc1OC | n | n | n | n | x
SMILES | D3 ag | D1 PAM | D1 agonist | D1 antag | D3 antag
CC1(Oc2cnc(Cl)c3ccccc23)CCN(Cc2ccc(-c3ccccn3)cc2)C1 (centres undefined) | n | x | x | x | n
CCCc1[nH][nH]c(=O)c1C(c1ccccc1)C(C#N)C#N (centres undefined) | n | n | n | n | -54.7
CCN1CCN(c2ccc(NC(=O)c3ccc(F)cc3)cc2Cl)CC1 | n | n | n | -39.8 | n
CCN(CC)CCN(Cc1cc2cc3c(cc2[nH]c1=O)OCCO3)C(=S)NC | n | n | n | -31.4 | n
CN1C(=O)C2CN(CCc3ccccc3)CNC2N(C)C1=O (centres undefined) | n | n | n | -35 | n
C=CCSc1nc2ccccc2n2cnnc12 | n | n | n | n | n
COc1ccc(OC)c(NC(=O)NCCN2CCN(c3ccccc3)CC2)c1 | n | n | n | -54 | -67
CC/C(=N/N=C(\CC)c1ccccc1)c1ccccc1 | n | n | n | -46.3 | n
CN1C(=O)/C(=C/c2cc(N=Nc3ccccc3)ccc2O)SC1=S | n | n | n | n | -135.3
C=C[C@@H]1c2ccccc2N(S(=O)(=O)c2ccc(C)cc2)[C@H](c2ccc(C(F)(F)F)cc2)C1(C#N)C#N | n | n | n | -32 | n
S=C(NCCCN1CCOCC1)N1CCN(c2nc(-c3ccccc3)cs2)CC1 | n | n | 88 | n | n
Cn1c(=O)c2cc(NC(=O)NCCc3cccs3)ccc2n1Cc1ccccc1 | n | x | x | x | n
Cc1ccc(/C=[N+](\[O-])c2ccc(N(C)C)cc2)c2nsnc12 | n | n | 37 | n | u
O=c1[nH]c2ccccc2nc1/C=C/c1ccc(O)cc1 | n | n | 45 | n | n
O=C(CCn1cncn1)N1CCCC(N2CCN(c3ccc(F)cc3)CC2)C1 (centres undefined) | n | n | n | n | n
O=[N+]([O-])c1nn(-c2ccc(Cl)cc2)n(O)c1=NCc1ccncc1 | n | n | n | -42 | n
O=C(COc1ccc(Br)cc1)NNC(=O)Cc1ccc(S(=O)(=O)N2CCOCC2)s1 | n | x | x | x | n
CC(C)CN(C[C@@H](OP(=O)(O)O)[C@H](Cc1ccccc1)NC(=O)O[C@H]1CCOC1)S(=O)(=O)c1ccc(N)cc1 | n | x | x | x | x
O=C(Cc1ccccc1)Nc1ccc(N2CCCCC2)cc1 | n | n | n | n | n
CCOC(=O)N1CCN(C(=O)c2cc(COc3ccc(OC)cc3Cl)on2)CC1 | n | n | n | n | n
Cc1ccc(C(=O)NCCN2CCC(n3c(=O)[nH]c4ccccc43)CC2)cc1F | n | x | x | x | -70
CSc1c(C#N)c(N)nc2sc(C(=O)c3ccccc3)c(N)c12 | n | n | 37 | n | n
COc1ccccc1OCC(=O)N(Cc1nc(-c2ccccc2)no1)C(C)C | n | n | n | n | n
Cc1cccc(C)c1-n1nnnc1C(c1ccccc1OC(F)(F)F)N1CCN(C/C=C/c2ccccc2)CC1 (centres undefined) | n | x | x | x | -95
O=C(NC1CCN(Cc2ccccc2)CC1)c1ccc(CS(=O)c2ccccc2Cl)o1 (centres undefined) | n | x | x | x | -117.0
N#Cc1c(C(F)(F)F)cc(-c2cccs2)nc1SCC(=O)Nc1ccc(Cl)cc1 | n | n | 81 | n | x
CCCOc1cccc(C2c3c(oc4ccccc4c3=O)C(=O)N2c2nncs2)c1 (centres undefined) | 56 | n | n | n | x
N=c1n(CCO)c2ccccc2n1Cc1ccccc1F | n | n | n | n | x
CN(C)C(=O)C(CCN1CCC(O)(c2ccc(Cl)cc2)CC1)(c1ccccc1)c1ccccc1 | n | n | 40 | n | -81
O=C(CCN1CCN(c2ccccc2)CC1)c1ccc(Br)cc1 | n | n | n | -30.1 | -59.6

Screens deposited in PubChem BioAssay by National Center for Advancing Translational Sciences (NCATS).
